Measurements reported in PubChem BioAssay AID1634 (National Center for Advancing Translational Sciences (NCATS), 2009).
Out of some 260,000 compounds screened, about 150 (0.058%) were called active. The full list was thinned out, with actives kept by preference. Unmarked numbers belong to inactive results. Calls come from the whole dose curve; as a rule, active = well fitted inhibition curve with a large enough effect; inconclusive = small, poorly fitted or top-dose-only effect; inactive = no such curve, though single readings can be large or run the other way.

Biological target: Pyruvate kinase PKM (Homo sapiens) (UniProt P14618)
Test: qHTS Assay for Inhibitors of Human Muscle isoform 2 Pyruvate Kinase; note: nearly all actives have a fitted effect of over 60% in size
Conditions: purified PKM2, ATP generation, Kinase-Glo luminescence; series mostly up to 57.5 µM; activity change, negative = inhibition: at the top concentration
Protocol: NIH Chemical Genomics Center [NCGC] Matthew G. Vander Heiden, M.D., Ph.D. [Harvard Medical School, 77 Avenue Louis Pasteur, Boston, MA 02115] […] ATP generation was detected in a coupled reaction by luciferase-mediated luminescence, an ATP-dependent process. […] The enzyme was assayed at an intermediate level of activity to screen for both inhibitors and activators.
NCGC Assay Protocol Summary: Three uL of substrate mix (at r.t.) in assay buffer (50 mM Imidazole pH7.2, 50 mM KCl, 7 mM MgCl2, 0.01% Tween 20, 0.05% BSA) was dispensed into white solid bottom 1,536 well microtiter plates so that the final concentrations of substrates in the assay were 0.1 mM ADP and 0.5 mM PEP. 23 nL of compound were delivered by a pin tool and 1 uL of enzyme mix in assay buffer (4 degree Celsius) was added. Plates were incubated at room temperature for 1 hour. Two uL of detection mix (Kinase-Glo, Promega; at 4 degree Celsius protected from light) was added and luminescence read by a ViewLux (Perkin Elmer) at 5 second exposure/plate. Data were normalized to the uninhibited and AC100 inhibition (no enzyme). To monitor activation, the first column contained a titration of the activator, NCGC00031955-01 (16-point 1:2 dilutions in duplicate starting at 57 uM) and the first 16 rows of column 4 contained 57 uM of NCGC00031955-01.
Potency is the fitted concentration of half-maximal effect.

Chain of Pyruvate kinase PKM (Homo sapiens) (P14618 whole entry, looked up, canonical isoform): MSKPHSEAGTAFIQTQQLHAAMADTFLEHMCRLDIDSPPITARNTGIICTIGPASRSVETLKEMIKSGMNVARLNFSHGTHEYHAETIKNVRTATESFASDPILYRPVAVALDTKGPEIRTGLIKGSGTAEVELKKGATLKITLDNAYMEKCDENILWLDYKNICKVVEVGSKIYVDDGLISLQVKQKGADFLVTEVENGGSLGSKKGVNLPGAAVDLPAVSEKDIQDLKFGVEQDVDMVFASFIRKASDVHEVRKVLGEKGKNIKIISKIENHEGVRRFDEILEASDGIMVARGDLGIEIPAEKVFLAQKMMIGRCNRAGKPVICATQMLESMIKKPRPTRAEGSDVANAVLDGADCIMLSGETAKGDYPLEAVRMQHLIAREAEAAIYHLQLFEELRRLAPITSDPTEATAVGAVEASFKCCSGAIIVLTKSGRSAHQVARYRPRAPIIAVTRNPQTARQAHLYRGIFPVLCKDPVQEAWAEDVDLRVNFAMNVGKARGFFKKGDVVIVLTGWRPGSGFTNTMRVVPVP

Compound | activity change, negative = inhibition [%] | Potency
CCOC(=O)c1c(C)oc2cc(Br)c(OCC(N)=O)cc12 | 2.63 | –
Cc1cnc(C(=O)N2CCCC(C(=O)c3ccc(C(F)(F)F)cc3)C2)cn1 (stereo not given) | 36.7 | –
O=C(CSc1ccc(-c2ccco2)nn1)Nc1cccc(F)c1 | 31 | –
Cc1ccnc(Nc2nc3ccccc3s2)n1 | 71.4 | –
O=C(CN1CCN(S(=O)(=O)c2ccc(F)cc2)CC1)NC1CC1 | 38.1 | –
C=CCN(C(=O)Nc1ccc2oc(C)nc2c1)c1ccccc1 | 42.5 | –
COc1cccc(Nc2ncccc2C(=O)O)c1 | 31.1 | –
CN1CCCN(S(=O)(=O)c2ccc3c(c2)OCCO3)CC1 | 99.8 | –
N#Cc1c2c(c(N3CCN(CCO)CC3)n3c1nc1ccccc13)CCCC2 | -3.81 | –
Cc1cc(C)c(C#N)c(SCc2ccc3c(c2)OCO3)n1 | 41.7 | –
COc1cc2c(cc1O)[C@H](Cc1ccc(Oc3cc(C[C@@H]4NCCc5cc(OC)c(O)cc54)ccc3O)cc1)NCC2 | 46.7 | –
COc1cccc(NC(=O)CSc2nnc(Cc3ccc(OC)c(OC)c3)o2)c1 | 65.6 | –
CSc1nc2ccc(S(=O)(=O)N3CCc4ccccc43)cc2s1 | 68.6 | –
Cc1ccc(S(=O)(=O)c2c(N)n(C)c3nc4ccccc4nc23)cc1 | 62.8 | –
O=c1c2ccccc2nnn1CSc1nnnn1-c1ccccc1 | 84.3 | –
N#Cc1nc(Cc2ccccc2)oc1NCCc1ccccc1 | 30.3 | –
CC1=C(C)CC2C(=O)N(c3cccc4ccccc34)C(=O)C2C1 (stereo not given) | 33.7 | –
O=S(=O)(c1ccc2ccccc2c1)N1CCN(S(=O)(=O)N2CCOCC2)CC1 | 35.8 | –
Cc1ccc2c(Cl)c(C(=O)NCCCn3ccnc3)sc2c1 | 36.4 | –
O=C(Nc1ccc(Br)c2cccnc12)c1ccc(Cn2cc([N+](=O)[O-])cn2)o1 | 34.6 | –
Cc1ccc(Cn2c(SCC(=O)N/N=C/c3ccccc3OCC(=O)O)nc3ccccc32)cc1 | 50.4 | –
Cc1nc2cc(C(F)(F)F)ccc2n1CCNc1nc(-c2cc(Cl)c(N)c(Cl)c2)cs1 | 36.2 | –
C=C(C)C(=O)O[C@H]1C/C(C)=C\C(=O)/C=C(\C)[C@H](O)[C@@H]2OC(=O)C(=C)[C@@H]21 | 45.7 | –
O=C(NCc1ccccn1)c1ccc2nc(-c3ccco3)c(-c3ccco3)nc2c1 | 29.2 | –
CSC1=NCCN1C(=O)Cc1cccc2ccccc12 | 31.8 | –
COc1ccc(-c2cn3ccc(C)cc3n2)cc1 | – | 12.6 µM (active)
Cc1cc(C)n(-c2ccc3nncn3n2)n1 | 61.7 | –
O=C(Nc1ccccc1)c1nnsc1S(=O)(=O)c1ccc(Cl)cc1 | 32.3 | –
O=C(Oc1ccc(-c2nc(-c3ccccn3)no2)cc1)c1ccccc1 | – | 14.1 µM (active)
CCOC(=O)c1cnc(SCC(=O)Nc2cccc(OC)c2)nc1N | 34.7 | –
